Source: PubChem BioAssay (NCI)
About 83,000 compounds went through this panel and 20% of them were active in at least one assay; those are over-represented in the sample as a whole.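 A percent growth of 40 corresponds to 60% growth inhibition; 0 means no net growth; -100 means all cells died. Active threshold: below 10.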 Unmarked numbers belong to inactive results. Calls of active or inactive are those of the source.

What follows are molecules tested on SN12C renal (assay: NCI-60 one-dose screen, 48 h (100 = growth as untreated, 0 = no growth, -100 = all killed)). Details: 10 µM unless noted.
`Cc1ncc(C(=O)Nc2ccc(CN3CCN(C)CC3)c(C(F)(F)F)c2)cc1C#Cc1cnc(NC2CC2)c2ncccc12` was tested, and the growth was -85.3% (active).
In the case of `COc1cc(NC(C)CCCN)c2nccc(C)c2c1OC` (stereo not given), the growth is reported as 82%.
`CCOC(=O)CCCCCCCCC(=O)OCC` was tested, and the growth was 102%.
For `CCCCCCCCC/C(=N\NC(=O)c1ccncc1)c1ccc(O)c(O)c1O`, the growth was 25.7%.
`C/C=C(/C)C(=O)OC1C=C(CO)C(=O)C(OC(=O)C2(C)OC2C)C1C(C)C` (stereo not given) was tested, and the growth was -44.4% (active).
`Cc1nc(NC(=O)NC2CCCCC2)sc1C(=O)NN` gave a growth of 106%.
Work on `COc1ccc(Cn2cc3c(c2-c2ccc(OC)cc2)CCc2cnoc2-3)cc1` yielded a growth of 26.5%.
Work on `CCOC(=O)CSSCC(=O)OCC` yielded a growth of 103%.
In the case of `O=C(N/N=C/c1cc(Cl)ccc1O)C(=O)N/N=C/c1cc(Cl)ccc1O`, the growth is reported as 79.5%.
`Nc1nc2c(c3cnccc13)C(c1cccc(Br)c1)Cc1cnccc1-2` (stereo not given) gave a growth of 27.5%.
Work on `COc1ccc(Cn2cc3c(c2-c2ccc(O)cc2)CCc2cnoc2-3)cc1` yielded a growth of 40.8%.
`COc1cccc(CNC(=O)c2cccc(C3CC(=O)c4c(cc(OC)c(OC)c4OC)O3)c2)c1` (stereo not given) gave a growth of 72.7%.
`COc1nc(OC)nc(-c2cc(-c3cc(OC)c(OC)c(OC)c3)no2)n1` showed a growth of 94.6%.
Work on `O=C(N/N=C/c1ccccc1Cl)c1cccc2ccccc12` yielded a growth of 94.9%.
Work on `CCCCCCCCCC[N+](C)(C)C` yielded a growth of 29.5%.
`Cc1nc2c(nnn2-c2ccccc2)c2nc(-c3ccc(Cl)cc3)oc(=O)c12` gave a growth of 104%.
`Cc1nc(N)sc1C(=O)NCCO` gave a growth of 101%.
For `CCCCCCCCCCCCCCCCC(=O)O.CCCCCCCCCCCCCCCCCC(=O)O.CCCCCCCCCCCCCCCCCC(=O)O.CCCCCCCCCCCCCCCCCC(=O)O.CCCCCCCCCCCCCCCCCC(=O)O.CO[CH-]OC12COC1CC(O)C1(C)C(O)C(OC(C)O)C3=C(C)C(OC(=O)C(O)C([NH-])c4ccccc4)CC(O)(C(OC(=O)c4ccccc4)C21)C3(C)C.[Cu+].[Zn].[Zn].[Zn].[Zn].[Zn]` (stereo not given), the growth was 29.9%.
With `O=S(=O)(O)CCI` the growth was 105%.
With `CC1(C)NCCC[C@]2(C)[C@H]3CC=C4[C@@H]5C[C@](C)(COC(=O)c6ccccc6C(=O)O)CC[C@]5(C)CC[C@@]4(C)[C@]3(C)CC[C@@H]12` the growth was 65.5%.
`c1ccc2[nH]c(-c3ccc(OCCCCCOc4ccc(-c5nc6ccccc6[nH]5)cc4)cc3)nc2c1` showed a growth of 19.8%.
Molecule `COc1nc(OC)nc(-c2cc(C(=O)c3ccc(Br)cc3)n3cc(C)cc(C)c23)n1` has a growth of 48%.
In the case of `CN1CCN(Cc2ccc(NC(=O)c3ccc(C#Cc4c(N)ncc5ccc(F)cc45)cc3)cc2C(F)(F)F)CC1`, the growth is reported as -71.3% (active).
Molecule `CC(C)(C)OC(=O)N1C/C(=C\c2ccccc2)C(=O)/C(=C/c2ccccc2)C1` has a growth of 93.5%.
Work on `O=C(CN1C(=O)NC(c2ccccc2)(c2ccccc2)C1=O)c1ccc(N2CCCC2)cc1` yielded a growth of 103%.
`C[C@H]1C[C@@H](n2cnc3c(N)nccc32)[C@H](O)[C@@H]1O` gave a growth of 92.3%.
`Cc1nc2c(nnn2-c2ccccc2)c2nc(-c3ccccc3)oc(=O)c12` showed a growth of 103%.
Molecule `COc1cc2oc(-c3ccc(NC(=O)c4ccccc4)cc3)cc(=O)c2c(OC)c1OC` has a growth of 83.7%.
With `COc1cccc2c1n([O-])c1cccc(OC)c1[n+]2=O` the growth was 83.3%.
`CC1C(=O)CCCC1=O` showed a growth of 95.6%.
In the case of `Oc1ccccc1/C=N/N=C/c1c(O)ccc2ccccc12`, the growth is reported as 85.1%.
In the case of `FC(F)(F)c1cccc(-c2[nH]ncc2-c2nnnn2-c2ccccc2)c1`, the growth is reported as 65.5%.
Molecule `Nc1ccc(S(=O)(=O)c2ccc(NO)cc2)cc1` has a growth of 121%.
`Nc1ccc(S(=O)(=O)Nc2cc(F)cc(F)c2)cc1` gave a growth of 105%.
`CC(C)(C)c1ccc([I+]c2ccc(C(C)(C)C)cc2)cc1` was tested, and the growth was 3.97% (active).
For `O=C1NCCN1/N=C/c1c(Cl)nc2n1CCS2`, the growth was 140%.
Work on `CC(=O)OCC1O[C@@H](OC(C)=O)[C@@H](NC(=O)NS(=O)(=O)c2ccccc2)C(OC(C)=O)[C@@H]1OC(C)=O` (stereo not given in full) yielded a growth of 97.2%.
`COc1ccc(Cn2cc3c(c2-c2ccccc2)CCc2cnoc2-3)cc1OC` gave a growth of 49.5%.
In the case of `CCn1cc(C(=O)O)c(=O)c2cc(F)c(N3CCN(S(=O)(=O)c4ccc(Cl)cc4)CC3)cc21`, the growth is reported as 11.6%.
Molecule `Cc1ccc(C(=O)Nc2ccc(CN3CCN(C)CC3)c(C(F)(F)F)c2)cc1C#Cc1cnc(N)c2ccc(C#N)cc12` has a growth of 24.1%.

These molecules were tested on UO-31 renal in the same assay as above. Details: 10 µM unless noted.
For `Cc1ncc(C(=O)Nc2ccc(CN3CCN(C)CC3)c(C(F)(F)F)c2)cc1C#Cc1cnc(NC2CC2)c2ncccc12`, the growth was -97% (active).
For `COc1cc(NC(C)CCCN)c2nccc(C)c2c1OC` (stereo not given), the growth was 89.5%.
`CCOC(=O)CCCCCCCCC(=O)OCC` showed a growth of 95.7%.
For `CCCCCCCCC/C(=N\NC(=O)c1ccncc1)c1ccc(O)c(O)c1O`, the growth was 20.8%.
`C/C=C(/C)C(=O)OC1C=C(CO)C(=O)C(OC(=O)C2(C)OC2C)C1C(C)C` (stereo not given) was tested, and the growth was -96.3% (active).
`Cc1nc(NC(=O)NC2CCCCC2)sc1C(=O)NN` showed a growth of 84%.
`COc1ccc(Cn2cc3c(c2-c2ccc(OC)cc2)CCc2cnoc2-3)cc1` gave a growth of 25.7%.
Molecule `CCOC(=O)CSSCC(=O)OCC` has a growth of 100%.
`O=C(N/N=C/c1cc(Cl)ccc1O)C(=O)N/N=C/c1cc(Cl)ccc1O` was tested, and the growth was 48.2%.
`Nc1nc2c(c3cnccc13)C(c1cccc(Br)c1)Cc1cnccc1-2` (stereo not given) was tested, and the growth was 21.4%.
`COc1ccc(Cn2cc3c(c2-c2ccc(O)cc2)CCc2cnoc2-3)cc1` gave a growth of 35.4%.
Work on `COc1cccc(CNC(=O)c2cccc(C3CC(=O)c4c(cc(OC)c(OC)c4OC)O3)c2)c1` (stereo not given) yielded a growth of 51.6%.
Molecule `COc1nc(OC)nc(-c2cc(-c3cc(OC)c(OC)c(OC)c3)no2)n1` has a growth of 71.3%.
Molecule `O=C(N/N=C/c1ccccc1Cl)c1cccc2ccccc12` has a growth of 91.5%.
`CCCCCCCCCC[N+](C)(C)C` gave a growth of 72.9%.
`Cc1nc2c(nnn2-c2ccccc2)c2nc(-c3ccc(Cl)cc3)oc(=O)c12` was tested, and the growth was 83%.
Molecule `Cc1nc(N)sc1C(=O)NCCO` has a growth of 80.2%.
Work on `CCCCCCCCCCCCCCCCC(=O)O.CCCCCCCCCCCCCCCCCC(=O)O.CCCCCCCCCCCCCCCCCC(=O)O.CCCCCCCCCCCCCCCCCC(=O)O.CCCCCCCCCCCCCCCCCC(=O)O.CO[CH-]OC12COC1CC(O)C1(C)C(O)C(OC(C)O)C3=C(C)C(OC(=O)C(O)C([NH-])c4ccccc4)CC(O)(C(OC(=O)c4ccccc4)C21)C3(C)C.[Cu+].[Zn].[Zn].[Zn].[Zn].[Zn]` (stereo not given) yielded a growth of 27.2%.
`O=S(=O)(O)CCI` gave a growth of 95.4%.
`CC1(C)NCCC[C@]2(C)[C@H]3CC=C4[C@@H]5C[C@](C)(COC(=O)c6ccccc6C(=O)O)CC[C@]5(C)CC[C@@]4(C)[C@]3(C)CC[C@@H]12` showed a growth of 87.4%.
In the case of `c1ccc2[nH]c(-c3ccc(OCCCCCOc4ccc(-c5nc6ccccc6[nH]5)cc4)cc3)nc2c1`, the growth is reported as 78%.
`COc1nc(OC)nc(-c2cc(C(=O)c3ccc(Br)cc3)n3cc(C)cc(C)c23)n1` showed a growth of 71%.
With `CN1CCN(Cc2ccc(NC(=O)c3ccc(C#Cc4c(N)ncc5ccc(F)cc45)cc3)cc2C(F)(F)F)CC1` the growth was -56.8% (active).
With `CC(C)(C)OC(=O)N1C/C(=C\c2ccccc2)C(=O)/C(=C/c2ccccc2)C1` the growth was 71.9%.
`O=C(CN1C(=O)NC(c2ccccc2)(c2ccccc2)C1=O)c1ccc(N2CCCC2)cc1` showed a growth of 66.6%.
Work on `C[C@H]1C[C@@H](n2cnc3c(N)nccc32)[C@H](O)[C@@H]1O` yielded a growth of 167%.
`Cc1nc2c(nnn2-c2ccccc2)c2nc(-c3ccccc3)oc(=O)c12` was tested, and the growth was 86.5%.
Work on `COc1cc2oc(-c3ccc(NC(=O)c4ccccc4)cc3)cc(=O)c2c(OC)c1OC` yielded a growth of 88.7%.
`COc1cccc2c1n([O-])c1cccc(OC)c1[n+]2=O` gave a growth of 60.6%.
For `CC1C(=O)CCCC1=O`, the growth was 86.7%.
`Oc1ccccc1/C=N/N=C/c1c(O)ccc2ccccc12` was tested, and the growth was 42.9%.
For `FC(F)(F)c1cccc(-c2[nH]ncc2-c2nnnn2-c2ccccc2)c1`, the growth was 72.4%.
Work on `Nc1ccc(S(=O)(=O)c2ccc(NO)cc2)cc1` yielded a growth of 84.2%.
`Nc1ccc(S(=O)(=O)Nc2cc(F)cc(F)c2)cc1` showed a growth of 85.4%.
`CC(C)(C)c1ccc([I+]c2ccc(C(C)(C)C)cc2)cc1` gave a growth of 62.8%.
`O=C1NCCN1/N=C/c1c(Cl)nc2n1CCS2` gave a growth of 58.6%.
Work on `CC(=O)OCC1O[C@@H](OC(C)=O)[C@@H](NC(=O)NS(=O)(=O)c2ccccc2)C(OC(C)=O)[C@@H]1OC(C)=O` (stereo not given in full) yielded a growth of 90.9%.
Molecule `COc1ccc(Cn2cc3c(c2-c2ccccc2)CCc2cnoc2-3)cc1OC` has a growth of 35.3%.
`CCn1cc(C(=O)O)c(=O)c2cc(F)c(N3CCN(S(=O)(=O)c4ccc(Cl)cc4)CC3)cc21` gave a growth of 51.1%.
For `Cc1ccc(C(=O)Nc2ccc(CN3CCN(C)CC3)c(C(F)(F)F)c2)cc1C#Cc1cnc(N)c2ccc(C#N)cc12`, the growth was 14.3%.
